Rows were chosen to be rich in hits. Some 11% of all compounds tested hit in one or more screens of this group.
USP30 block – blocks human USP30 ubiquitin-rhodamine cleavage | AID 1645860 | inhibition, % at 25 µM | hit rate 5.3% among 47,000 | purified USP30, Ub-rhodamine cleavage fluorescence
USP28 block – human USP28 deubiquitinase inhibition | AID 1645857 | inhibition, % at 25 µM | hit rate 3% among 47,000 | purified USP28, Ub-rhodamine cleavage fluorescence, 30 min
USP17 block – inhibitors of human USP17 deubiquitinase. A8MUK1. purified USP17, Ub-rhodamine cleavage fluorescence, 3 h. inhibition, % at 50 µM. hit rate 6.5% among 47,000
Target sequence (A8MUK1 whole entry, looked up): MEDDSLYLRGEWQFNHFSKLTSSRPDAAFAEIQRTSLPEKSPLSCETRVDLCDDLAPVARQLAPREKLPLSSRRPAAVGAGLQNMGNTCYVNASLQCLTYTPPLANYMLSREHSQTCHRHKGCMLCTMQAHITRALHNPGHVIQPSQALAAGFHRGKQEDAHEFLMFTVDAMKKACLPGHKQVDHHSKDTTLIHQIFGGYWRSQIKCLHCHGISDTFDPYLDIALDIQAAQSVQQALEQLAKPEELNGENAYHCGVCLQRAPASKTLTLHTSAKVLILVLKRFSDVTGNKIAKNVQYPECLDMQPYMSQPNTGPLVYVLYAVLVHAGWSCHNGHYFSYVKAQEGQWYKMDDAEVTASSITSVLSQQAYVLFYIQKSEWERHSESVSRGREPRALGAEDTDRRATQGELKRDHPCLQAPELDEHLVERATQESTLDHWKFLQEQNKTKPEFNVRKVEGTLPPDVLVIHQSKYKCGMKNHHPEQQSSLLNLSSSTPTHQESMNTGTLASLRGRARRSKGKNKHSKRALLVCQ
* marks the source's active call; other numbers are inactive results; i = inactive; nt = no result shown. Rule as the data show it: active = inhibition above about 30%; inactive = the rest.

SMILES	USP30 block	USP28 block	USP17 block
Cc1ccccc1N1CC(c2nnc(NC(=O)CCCc3ccccc3)s2)CC1=O (centres undefined)	18	16	9
Nc1c(-c2ccccn2)nsc1C(=O)N1CCN(c2ccc(F)cc2)CC1	36*	6	24
CCCSc1nc(N)c2c3c(sc2n1)COC(C)(C)C3	-13	-11	47*
Cc1ccccc1OCC(=O)Nc1ccc2c(c1)CN(C(=O)c1ccco1)CC2	26	37*	22
CCc1ccc2[nH]c3c(c(=O)c2c1)CN(CC(=O)NCc1ccc2c(c1)OCO2)CC3	24	19	70*
Cc1cc(C(=O)N2CC[C@@H]3CN(Cc4ccc(Cl)cc4)S(=O)(=O)[C@@H]3CC2)no1	-29	-9	-18
CCCCn1c(=O)c(CCC(=O)OCC(=O)Nc2ccc3c(c2)OCCO3)nc2ccccc21	-4	62*	-12
COc1ccccc1CCNC(=O)c1cccc(N2C(=O)CCS2(=O)=O)c1	13	20	4
O=C(NC1CCCc2ccccc21)c1cc(Cl)ccn1 (centres undefined)	-14	7	nt
CCn1ncc(CN(C)C(=O)c2cnn3c(C(F)F)cc(-c4ccc(OC)cc4)nc23)c1C	19	10	0
Cc1cc(C)cc(Nc2nc3ccncc3n(Cc3ccccc3)c2=O)c1	17	-11	23
COc1cccc(CNC(=O)CCc2ccc3nc(NC(=O)C(C)C)sc3c2)c1	0	-5	-7
Cc1cnc(C2COCCN2C(=O)c2ccc3c(c2)OCO3)[nH]1 (centres undefined)	16	4	18
CN1C(=O)OC[C@@H]2CCN(S(=O)(=O)c3ccc4ccccc4c3)C[C@H]21	0	6	6
O=[N+]([O-])c1ccc(NCC2COc3ccccc3O2)c(S(=O)(=O)N2CCCC2)c1 (centres undefined)	-102	-22	-78
O=C(CN1CC2(CCOCC2)Oc2ccc(Cl)cc2C1=O)NC1CCCC1	-3	4	0
Cc1ccc(Sc2ccc(C#N)cc2NC(=O)c2ccccc2C)cc1	41*	2	-4
CC(=O)N1CCc2cc(S(=O)(=O)NC(Cc3ccccc3)C(=O)Nc3cccc(Cl)c3C)ccc21 (centres undefined)	67*	70*	36*
O=C(CCn1c(=O)[nH]c2ccccc2c1=O)N1CCN(c2ccc(F)cc2)CC1	-15	-9	-12
Cc1cc(C(=O)Nc2cc(C)n(Cc3ccc(Cl)cc3)n2)no1	1	72*	11
Cc1cc(C(F)(F)F)n(-c2ccc(NC(=O)Nc3cccc(C(F)(F)F)c3)cc2)n1	-5	43*	39*
O=C1CN(C(=O)COc2ccc(F)cc2Cl)c2ccccc2N1	-26	-5	-8
Cc1ccc(NC(=O)N2C(c3ccccc3)COC23CCN(c2c([N+](=O)[O-])cc(C(F)(F)F)cc2[N+](=O)[O-])CC3)cc1 (centres undefined)	0	-5	3
CC1CS(=O)(=O)N(c2ccc(C(=O)NCc3ccccc3F)cc2)C1=O (centres undefined)	1	0	1
O=C(Nc1ccc(F)cc1F)c1csc(-c2ccccc2)n1	21	15	83*
SMILES	USP30 block	USP28 block	USP17 block
COc1cccc(NC(=O)c2cc(-c3ccccc3)n[nH]2)c1	-9	23	13
CCc1nccn1-c1cccc(C2CCN(S(=O)(=O)N(C)C)CC2)n1	11	-6	0
COc1cc(OC)c(NC(=O)Cn2cc3c(n2)CCCC3)cc1Cl	11	17	1
O=C(CNC(=O)c1ccc2nc(-n3cccc3)sc2c1)NCc1cccc(Cl)c1	-70	-29	-51
COc1ccc(CCNC(=O)c2sc(NC3CC3)nc2C)cc1	7	25	8
O=C(Cn1cnc2onc(-c3ccccc3F)c2c1=O)NCCCc1ccccc1	24	19	22
COc1ccc(NC(=O)CS(=O)c2ccc(Cl)c(Cl)c2)cc1 (centres undefined)	47*	11	5
Fc1ccc(C(CCNCc2ccc3c(c2)OCO3)c2ccco2)cc1 (centres undefined)	16	29	2
C=C(NC(=O)C(=C)NC(=O)c1ccc2c(n1)-c1coc(n1)C(=C)NC(=O)C(=C)NC(=O)c1nc(oc1C)C(=C)NC(=O)C(C(C)(C)O)NC(=O)C(=C)NC(=O)c1nc(oc1C)/C(=C/C)NC(=O)C(C(C)O)NC(=O)c1csc-2n1)C(N)=O (centres undefined)	-78	0	36*
CC(C)C(NS(=O)(=O)c1ccc2c(c1)OCCO2)C(=O)OCC(=O)Nc1ccccc1Cl (centres undefined)	13	17	-2
N#Cc1ccccc1-c1ccccc1C(=O)NC1CCCCC1	-5	-8	-9
COC(=O)c1ccc(O)c(O)c1	17	0	-39
O=C(CN(C(=O)c1ccc(-c2ccccc2)[nH]1)c1ccc(Cl)cc1)NC1CCCC1	-24	-19	0
Cc1ccc2c(c1)[C@]1(C(=O)N2)[C@@H](C(=O)c2ccccc2)[C@]2(C(=O)Nc3ccccc32)[C@@H]2CCCN21	-3	0	52*
Cc1ccc(CN2CC[C@@H]3[C@@H](CO[C@H]3CNS(C)(=O)=O)C2)o1	-2	-2	-7
O=C(c1ccccc1F)N1CCCN(C2CCN(Cc3ccccc3)C2=O)CC1 (centres undefined)	-35	-5	-3
C=C1C=C(NCCN(CC)CC)n2nc3nc(C)cc(C)c3c2N1	-32	0	-7
COc1ccc(C)cc1NC(=O)N1CCC2(CC1)NC(=O)N(Cc1ccc(C)cc1)C2=O	7	2	-2
CCC(=O)N1c2ccc(S(=O)(=O)NCC(=O)NCc3ccc(C)cc3)cc2CC1C (centres undefined)	34*	19	15
O=C(COc1ccc(-c2ccccc2)cc1)N1CCN(C(=O)c2ccco2)CC1	31*	-6	20
Cc1ccc(Cn2ncc3c(NCc4cccnc4)ncnc32)cc1	nt	nt	-3
O=C(c1cc(C2CC2)[nH]n1)N1CCCCC1	8	12	17
CCOC(=O)c1ccc(-n2c(CN3CCN(c4cc(C)ccc4C)CC3)nc3ccc([N+](=O)[O-])cc3c2=O)cc1	30*	12	12
CN1c2ccccc2CN(CC2CCOCC2)CC1Cc1ccccc1 (centres undefined)	i	-220	-147
CC1(C)C(=O)Nc2ccccc2N1C(=O)COc1ccc(-c2nnco2)cc1	9	-1	4
SMILES	USP30 block	USP28 block	USP17 block
CC(=O)c1ccc(NC(=O)CN(CC(=O)Nc2ccc(C(C)=O)cc2)S(=O)(=O)c2ccc(C)cc2C)cc1	-39	-3	32*
CCCCC(=O)Nc1c(-c2ccc3c(c2)OCO3)c(=O)c2ccccc2n1C	3	-4	-5
Cc1nc(C2CCCN2c2nnc(C)c3ccccc23)nc2c1CCC(=O)N2C (centres undefined)	-355	-128	-126
Cc1cc(-c2ccc(C)c(S(=O)(=O)N3CCC4(CC3)OCCO4)c2)on1	8	0	-3
Cc1nc(-c2ncc[nH]2)cc(C2CCN(C(=O)c3ccc4ccccc4n3)CC2)n1	-1	1	4
COc1ccc(-c2c3c4n(c(-c5ccccc5)cn4c2C(=O)NC2CCCCC2)CCCC3)cc1	-96	-7	-17
CC(CCc1ccccc1)NC(=O)c1cc(-c2ccc(Cl)c(Cl)c2)nc2ccccc12 (centres undefined)	-32	-1	16
COc1ccc(NC(=O)c2ccc(-c3ccc(N4CCOCC4)nn3)cc2)c(OC)c1	18	-5	-4
CC(NC(=O)c1ccccc1)c1nc2ccccc2n1CC(=O)Nc1ccc2c(c1)OCO2 (centres undefined)	49*	15	54*
O=C(Nc1nnc(C2CCCC2)s1)C(=O)c1c[nH]c2ccccc12	nt	nt	9

Screens as filed in PubChem BioAssay.
